Results published in ChEMBL document CHEMBL1157539, “Thousands of chemical starting points for antimalarial lead identification” (Nature, 2010).

test system: Plasmodium falciparum; experiment: GSK_TCMDC: Inhibition of Plasmodium falciparum 3D7 in whole red blood cells, using parasite LDH activity as an index of growth. Test compounds present at 2uM; assay type: functional

In order of rising Inhibition:
1. CCn1c(-c2cc(C)on2)nc2cnc(Oc3ccc(C(=O)N4CC(=O)N(C)C4C(C)(C)C)cc3)cc21 (stereo not given)  81%
2. CCn1c(C2CCN(CCC3CCN(C(=O)/C=C/c4ccc(Cl)c(Cl)c4)CC3)CC2)nc2ccccc21  86%
3. O=C(NC(c1ccc(Cl)cc1)c1ccc2cccnc2c1O)c1ccccc1 (stereo not given)  87%
4. O=C(C=Cc1ccc(Cl)c(Cl)c1)NCCCCCN1CCCC(CCCNS(=O)(=O)c2ccc(Br)cc2)C1 (stereo not given)  88%
5. O=C(NCC1Cc2cc(Oc3ccccc3)ccc2O1)c1ccc([N+](=O)[O-])o1 (stereo not given)  88%
6. O=C(NC1CCN(Cc2ccsc2)CC1)c1ccc(-c2cccc(C(F)(F)F)c2)s1.O=C(O)C(F)(F)F  88%
7. CCCC[C@H](NC(=O)O[C@H](COc1ccc(OCc2ccccc2)cc1)C(C)(C)C)C(=O)C(=O)Nc1cc[nH]n1  88%
8. CCCc1cc(=O)[nH]c(-n2nc(C)cc2NC(=O)c2cc3ccccc3o2)n1  90%
9. Cc1c(Cc2ccccc2Cl)cnc2nc(N)nc(N)c12.Cl  91%
10. Cc1cc(C)c(NC(=O)N2CCCN(CCCCCNC(=O)/C=C/c3ccc(Cl)c(Cl)c3)CC2)c(C)c1  91%
11. CC1(C)N=C(N)N=C(Nc2ccc(F)c(F)c2)N1.Cl  91%
12. CN(Cc1cc(C(F)(F)F)cc(C(F)(F)F)c1)C(=O)C1CNCC1c1ccc(F)cc1.Cl (stereo not given)  92%
13. N#Cc1cc(C(=O)c2cc(Cl)ccc2O)cn(-c2cc(Cl)cc(Cl)c2)c1=O  93%
14. COc1ccc(Nc2nccc(N3CCC(NC(=O)C(C)c4ccc(Cl)cc4)CC3)n2)cc1 (stereo not given)  94%
15. Cc1ccccc1C(=O)Nc1cccc(-c2nc3ncccn3c2C)c1  94%
16. CN(C)CCOC(=O)C1(O)CCC2CC1C2(C)C.Cl (stereo not given)  95%
17. COc1ccc2ncc(F)c(NC(=O)C3CCC(NCc4cc5cc(F)cc(F)c5[nH]4)CC3)c2n1.Cl (stereo not given)  95%
18. Cc1cc(N2CCCC2)nc(Nc2ccc(NC(=O)CC(C)C)cc2)n1  95%
19. O=C(NCCc1ccc(Cl)c(Cl)c1)C1CCCN(C(=O)c2ccc(O)c(-c3ccc(Cl)c(Cl)c3)c2)C1 (stereo not given)  96%
20. CO/C(=C\C=C\c1cc2cc(Cl)c(Cl)cc2[nH]1)C(=O)NCCCN(C)CCN(C)c1ccccc1  96%
21. CN1CCN(CCCN(Cc2csc(-c3ccc(CNCc4ccccc4)cc3)n2)C(=O)c2cc(F)cc(F)c2)CC1.O=C(O)C(F)(F)F  97%
22. COc1ccc(O)c(C(=O)c2cc(C#N)c(=O)n(-c3ccc(Oc4ccccc4)cc3)c2)c1  97%
23. Cc1[nH]c(C)c(-c2ccc(OCc3ccccc3)cc2)c(=O)c1Br  97%
24. O=C(O)/C=C\C(=O)O.OCCN1CCN(C2Cc3ccc(F)cc3Sc3ccc(Cl)cc32)CC1 (stereo not given)  98%
25. COc1cc(CNC2Cc3ccccc3C2)ccc1Oc1ccc2nc[nH]c2c1.O=C(O)C(F)(F)F  98%
26. CC(C)N1CCN(C(=O)c2ccc(CNCCCN3CCN(c4ccccc4C(F)(F)F)CC3)s2)CC1.Cl  98%
27. O=C(Nc1cccc(-c2ccc(-c3nc4cc(C(F)(F)F)ccc4[nH]3)cc2)c1)c1csnn1  98%
28. CN(CCCCCN1CCC(NC(=O)Nc2ccc(Oc3ccccc3)cc2)C1)C(=O)/C=C/c1ccc(Cl)c(Cl)c1 (stereo not given)  98%
29. CNC(=O)CC(=O)NCCc1ccc(Cl)cc1  99%
30. CCN1CCc2nc3ccccc3c(C(=O)Nc3ccc(C#N)cc3)c2C1  99%
31. Cc1ccc(Cn2ncc(N3CCCNCC3)c(Cl)c2=O)cc1NC(=O)Nc1ccc(-c2ccccc2)cc1  100%
32. CC(C)(C)c1nn(-c2ccc(Cl)cc2)c2[nH]c(=O)c(CNCc3ccc4c(c3)OCO4)cc12  100%
33. CC(C)CNCc1cccc(-c2cccc(CN(CCCN3CCN(C)CC3)C(=O)CCC3CCCC3)c2)c1.O=C(O)C(F)(F)F  100%
34. CC(=O)Nc1ccc(NC(=O)c2cc(-c3ccc(C)cc3O)n[nH]2)cc1  100%
35. Cc1cccc(-c2ccc3c(c2)CC(NCc2cccc(-n4ccnc4)c2)C3)c1 (stereo not given)  100%
36. CCCNc1ccc2nccc(CCN3CCC(NCc4ccc5c(n4)NC(=O)CS5)CC3)c2n1  100%
37. O=C(Nc1cccc(-c2cccc(-c3nc4cc(F)ccc4[nH]3)c2)c1)Nc1ccc2c(c1)OCO2  100%
38. Cc1cc(-c2nc3ccc(CN4CCN(C)CC4)cc3[nH]2)nn1Cc1cc(Cl)ccc1OCc1ccccc1.Cl  100%
39. CCC1CN2CCc3cc(OC)c(OC)cc3C2CC1CC1NCCc2cc(OC)c(OC)cc21.Cl (stereo not given)  100%
40. CN(C)Cc1cccc(-c2ccc(NC(=O)c3ccc4c(=O)n(CCN5CCCCC5)cnc4c3)cc2)c1  100%

test system: Plasmodium falciparum; experiment: GSK_TCMDC: Inhibition of Plasmodium falciparum Dd2 in whole red blood cells, using parasite LDH activity as an index of growth. Test compounds present at 2uM; assay type: functional

In order of rising Inhibition:
1. CN(C)CCOC(=O)C1(O)CCC2CC1C2(C)C.Cl (stereo not given)  0%
2. Cc1cc(C)c(NC(=O)N2CCCN(CCCCCNC(=O)/C=C/c3ccc(Cl)c(Cl)c3)CC2)c(C)c1  0%
3. CCCNc1ccc2nccc(CCN3CCC(NCc4ccc5c(n4)NC(=O)CS5)CC3)c2n1  0%
4. CCn1c(C2CCN(CCC3CCN(C(=O)/C=C/c4ccc(Cl)c(Cl)c4)CC3)CC2)nc2ccccc21  0%
5. CNC(=O)CC(=O)NCCc1ccc(Cl)cc1  1%
6. CC1(C)N=C(N)N=C(Nc2ccc(F)c(F)c2)N1.Cl  1%
7. O=C(NC1CCN(Cc2ccsc2)CC1)c1ccc(-c2cccc(C(F)(F)F)c2)s1.O=C(O)C(F)(F)F  3%
8. CN(Cc1cc(C(F)(F)F)cc(C(F)(F)F)c1)C(=O)C1CNCC1c1ccc(F)cc1.Cl (stereo not given)  4%
9. O=C(C=Cc1ccc(Cl)c(Cl)c1)NCCCCCN1CCCC(CCCNS(=O)(=O)c2ccc(Br)cc2)C1 (stereo not given)  5%
10. CN(CCCCCN1CCC(NC(=O)Nc2ccc(Oc3ccccc3)cc2)C1)C(=O)/C=C/c1ccc(Cl)c(Cl)c1 (stereo not given)  14%
11. COc1ccc2ncc(F)c(NC(=O)C3CCC(NCc4cc5cc(F)cc(F)c5[nH]4)CC3)c2n1.Cl (stereo not given)  15%
12. COc1ccc(O)c(C(=O)c2cc(C#N)c(=O)n(-c3ccc(Oc4ccccc4)cc3)c2)c1  20%
13. O=C(O)/C=C\C(=O)O.OCCN1CCN(C2Cc3ccc(F)cc3Sc3ccc(Cl)cc32)CC1 (stereo not given)  26%
14. N#Cc1cc(C(=O)c2cc(Cl)ccc2O)cn(-c2cc(Cl)cc(Cl)c2)c1=O  32%
15. Cc1ccc(Cn2ncc(N3CCCNCC3)c(Cl)c2=O)cc1NC(=O)Nc1ccc(-c2ccccc2)cc1  38%
16. CC(C)N1CCN(C(=O)c2ccc(CNCCCN3CCN(c4ccccc4C(F)(F)F)CC3)s2)CC1.Cl  42%
17. Cc1cccc(-c2ccc3c(c2)CC(NCc2cccc(-n4ccnc4)c2)C3)c1 (stereo not given)  49%
18. O=C(Nc1cccc(-c2cccc(-c3nc4cc(F)ccc4[nH]3)c2)c1)Nc1ccc2c(c1)OCO2  49%
19. COc1cc(CNC2Cc3ccccc3C2)ccc1Oc1ccc2nc[nH]c2c1.O=C(O)C(F)(F)F  50%
20. COc1ccc(Nc2nccc(N3CCC(NC(=O)C(C)c4ccc(Cl)cc4)CC3)n2)cc1 (stereo not given)  52%
21. Cc1cc(-c2nc3ccc(CN4CCN(C)CC4)cc3[nH]2)nn1Cc1cc(Cl)ccc1OCc1ccccc1.Cl  52%
22. CN1CCN(CCCN(Cc2csc(-c3ccc(CNCc4ccccc4)cc3)n2)C(=O)c2cc(F)cc(F)c2)CC1.O=C(O)C(F)(F)F  53%
23. Cc1cc(N2CCCC2)nc(Nc2ccc(NC(=O)CC(C)C)cc2)n1  53%
24. CCn1c(-c2cc(C)on2)nc2cnc(Oc3ccc(C(=O)N4CC(=O)N(C)C4C(C)(C)C)cc3)cc21 (stereo not given)  57%
25. CO/C(=C\C=C\c1cc2cc(Cl)c(Cl)cc2[nH]1)C(=O)NCCCN(C)CCN(C)c1ccccc1  59%
26. CCCc1cc(=O)[nH]c(-n2nc(C)cc2NC(=O)c2cc3ccccc3o2)n1  63%
27. O=C(NCCc1ccc(Cl)c(Cl)c1)C1CCCN(C(=O)c2ccc(O)c(-c3ccc(Cl)c(Cl)c3)c2)C1 (stereo not given)  65%
28. CN(C)Cc1cccc(-c2ccc(NC(=O)c3ccc4c(=O)n(CCN5CCCCC5)cnc4c3)cc2)c1  67%
29. CCCC[C@H](NC(=O)O[C@H](COc1ccc(OCc2ccccc2)cc1)C(C)(C)C)C(=O)C(=O)Nc1cc[nH]n1  71%
30. CCN1CCc2nc3ccccc3c(C(=O)Nc3ccc(C#N)cc3)c2C1  72%
31. CC(=O)Nc1ccc(NC(=O)c2cc(-c3ccc(C)cc3O)n[nH]2)cc1  78%
32. O=C(NC(c1ccc(Cl)cc1)c1ccc2cccnc2c1O)c1ccccc1 (stereo not given)  80%
33. O=C(NCC1Cc2cc(Oc3ccccc3)ccc2O1)c1ccc([N+](=O)[O-])o1 (stereo not given)  81%
34. O=C(Nc1cccc(-c2ccc(-c3nc4cc(C(F)(F)F)ccc4[nH]3)cc2)c1)c1csnn1  93%
35. Cc1ccccc1C(=O)Nc1cccc(-c2nc3ncccn3c2C)c1  94%
36. Cc1c(Cc2ccccc2Cl)cnc2nc(N)nc(N)c12.Cl  96%
37. CC(C)CNCc1cccc(-c2cccc(CN(CCCN3CCN(C)CC3)C(=O)CCC3CCCC3)c2)c1.O=C(O)C(F)(F)F  96%
38. Cc1[nH]c(C)c(-c2ccc(OCc3ccccc3)cc2)c(=O)c1Br  96%
39. CC(C)(C)c1nn(-c2ccc(Cl)cc2)c2[nH]c(=O)c(CNCc3ccc4c(c3)OCO4)cc12  98%
40. CCC1CN2CCc3cc(OC)c(OC)cc3C2CC1CC1NCCc2cc(OC)c(OC)cc21.Cl (stereo not given)  98%
